Screening data from PubChem.
HCV inh – qHTS Assay for Inhibitors of Hepatitis C Virus (HCV); 340,000 tested, 3.4% active; Potency, µM (series often up to 41.8 µM), hits mostly inhibitors; AID 651820, 2012; Huh7.5.1 HCVcc-Cre infection, luciferase reporter, 44 h
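After 44 h co-culture of compound, cells and HCVcc-Cre (~0.5 moi), substrate is added for 15 min at room temperature and luciferase measured over 15 sec. Cells were seeded at 1,000/well and pre-cultured 4 h.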
Pf growth 48h – Primary qHTS for delayed death inhibitors of the malarial parasite plastid, 48 hour incubation; P. falciparum luciferase growth in erythrocytes, 48 h; Potency, µM (highest dose often 28.7 µM), actives largely listed as inhibitors; 310,000 tested, 5.9% active; AID 504832, 2011
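Parasite viability was followed by luminescence of a genomically integrated firefly luciferase. Cultures held 0.1% parasitemia at 2% hematocrit (final), incubated under 5% CO2 at 37 C.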
Pf growth 96h – Primary qHTS for delayed death inhibitors of the malarial parasite plastid, 96 hour incubation | P. falciparum luciferase reporter growth, 96 h | Potency, µM (doses to about 28.7 µM), hits mostly inhibitors | 320,000 tested, 6.9% active | AID 504834, 2011
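Infected RBCs, 2% Hct / 0.05% parasitemia final; luciferase-reporter P. falciparum; cpd 96 h, 37 C, 5% CO2; luciferase detection reagent; luminescence.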
HCMV inh – qHTS Assay for inhibitors of the human cytomegalovirus (HCMV); 410,000 tested, 4.5% active; HFF cells, HCMV-luciferase reporter, 72 h; active compounds read low; activity change, negative = inhibition, % at 57.5 µM; AID 1259415, 2018; in the data active = activity change below about -60%; inconclusive = no clear call, values can overlap the other calls; inactive = above about -39%
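Two-dose cell screen: HFF monolayers treated with compounds and infected with luciferase-expressing HCMV at 1 PFU/cell, 72 h at 37C, then lysed for luciferase measurement.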
Lassa entry inh – qHTS for Inhibitors of binding or entry into cells for Lassa Virus; 300,000 tested, 1.2% active; Potency, µM (titrated, usually from 37.9 µM), actives largely listed as inhibitors; Lassa virus pseudotype entry inhibition, cell reporter; calls by dose curve; tested in HEK293 cells; note: nearly all actives have a fitted effect of over 50% in size
Marburg entry inh – qHTS for inhibitors of binding or entry into cells for Marburg Virus; Marburg virus pseudotyped entry inhibition, cell reporter; Potency, µM (titrated, usually from 37.8 µM), actives largely listed as inhibitors; 300,000 tested, 1.8% active; AID 540276, 2011; calls by dose curve; tested in HEK293 cells
Hits are given with their value. Shown are actives, neighbours in structure and some others; about 14% of the full set was active somewhere. Unless noted, calls come from the whole dose curve; as a rule, active = well fitted inhibition curve with a large enough effect; inconclusive = small, poorly fitted or top-dose-only effect, or another doubt; inactive = no such curve, though single readings can be large or run the other way.

Results for CC(C)(C)c1ccccc1OCCCCN1CCCC1 ?
HCV inh: inactive; HCMV inh: inactive; Lassa entry inh: inactive; Marburg entry inh: inconclusive

How did CC(=Nc1ccccc1)C1=C(O)C(Cc2cccc(F)c2)NC1=O (stereo not drawn) do in these assays?
HCMV inh: -72

Results for COc1ccc(N=C2S/C(=C\c3ccc(C)o3)C(=O)N2CC(C)C)cc1 ?
HCV inh: inactive; Pf growth 96h: 3.3µM; HCMV inh: inactive; Lassa entry inh: inactive; Marburg entry inh: inactive

How did Cc1ccc(NC(=O)O/N=C/c2ccc(Br)cc2)cc1 do in these assays?
HCV inh: inactive; Pf growth 48h: inactive; Pf growth 96h: inactive; HCMV inh: inconclusive; Lassa entry inh: inactive; Marburg entry inh: inactive

How did COc1ccc(Cn2ccc3nc(C)c(C(=O)NCc4ccc(F)cc4)cc3c2=O)cc1 do in these assays?
HCMV inh: -77; Lassa entry inh: inconclusive

Results for COc1ccc(CCN(C(=O)C(F)(F)F)C(C(=O)NC2CCCC2)c2cccs2)cc1OC (stereo not drawn) ?
HCV inh: inactive; Pf growth 48h: inconclusive; Pf growth 96h: 7.4µM; HCMV inh: inactive; Lassa entry inh: inactive; Marburg entry inh: inactive

How did CCOC(=O)C1=CCN(S(=O)(=O)c2ccccc2Br)C1c1ccc(C)cc1 (stereo not drawn) do in these assays?
HCMV inh: inactive

Results for COCCN(CCOC)c1nc(-c2ccc(Cl)cc2)nc2ccccc12 ?
HCV inh: inconclusive; Pf growth 48h: inactive; Pf growth 96h: inconclusive; HCMV inh: inconclusive

Results for Cc1ccc(CCNC(=O)c2cc(Nc3ccc(C)c(C)c3)nc3ccccc23)cc1 ?
HCMV inh: inactive; Lassa entry inh: inactive

Results for CCOC(=O)c1oc2ccc(S(=O)(=O)N3CCOCC3)cc2c1C ?
HCV inh: inactive; Pf growth 48h: inactive; Pf growth 96h: 1.85µM; HCMV inh: inactive; Lassa entry inh: inactive; Marburg entry inh: inactive

What do the screens show for `CCOc1ccc2nc(Cl)c(C3CC(c4ccccc4)=NN3C(=O)CCC(=O)O)cc2c1` (stereo not drawn)?
HCMV inh: inactive; Lassa entry inh: inactive; Marburg entry inh: inactive

How did CCOC(=O)c1cccc(NC(=O)CCc2c(C)nn(-c3ccc(N4CCCCC4)nn3)c2C)c1 do in these assays?
HCMV inh: inactive; Lassa entry inh: inconclusive

Results for Cc1ccc(N(CC(=O)NCc2ccccc2)C(=O)CCC(=O)Nc2nccs2)cc1 ?
HCV inh: inactive; Pf growth 48h: inactive; Pf growth 96h: inactive; HCMV inh: inactive; Lassa entry inh: inactive; Marburg entry inh: inactive

What do the screens show for `Cc1cc(Cl)ccc1NC(=O)COC(=O)c1cc([N+](=O)[O-])ccc1N1CCOCC1`?
HCV inh: 2.5µM; Pf growth 48h: inconclusive; Pf growth 96h: inactive; HCMV inh: inactive; Lassa entry inh: inactive; Marburg entry inh: inconclusive

What do the screens show for `Cc1nc(-c2ccc(NC(=O)c3ccccc3)cc2)cs1`?
HCV inh: 11µM; Pf growth 48h: inactive; Pf growth 96h: inactive; HCMV inh: inconclusive

How did O=C(CN1CCN(Cc2ccccc2F)C1=O)NCc1ccco1 do in these assays?
HCV inh: inactive; Pf growth 96h: 13µM; HCMV inh: inactive; Lassa entry inh: inactive; Marburg entry inh: inconclusive

Results for Cc1cccc(N2C(=O)N3[C@H](c4ccc(Cl)cc4)[C@@H]4C(=O)N(C5CCCCC5)C(=O)[C@@H]4[C@]3(Cc3ccc(Cl)cc3)C2=O)c1 ?
HCV inh: inactive; Pf growth 48h: inconclusive; Pf growth 96h: inconclusive

What do the screens show for `O=C(c1ccc(CSc2nc3ccncc3n2Cc2ccccc2F)cc1)N1CCCCC1`?
HCMV inh: -62; Marburg entry inh: inactive

What do the screens show for `O=C(NNC(=O)c1ccc(Cl)cc1Cl)Nc1ccccc1`?
HCV inh: inactive; Pf growth 48h: inactive; Pf growth 96h: inactive; HCMV inh: inactive; Lassa entry inh: inactive; Marburg entry inh: inactive

What do the screens show for `O=c1c(Cc2ccc(Cl)cc2Cl)c(O)ccn1Cc1ccc(Cl)cc1`?
HCV inh: inactive; Pf growth 48h: 4.1µM; Pf growth 96h: inconclusive; HCMV inh: inactive; Lassa entry inh: inactive; Marburg entry inh: inactive

How did O=C(Nc1ccc(F)cc1Cl)C1=COCCO1 do in these assays?
HCV inh: inactive; Pf growth 48h: inactive; Pf growth 96h: inactive; HCMV inh: inactive; Lassa entry inh: inactive; Marburg entry inh: inactive

What do the screens show for `CCc1nc2c(OCc3ccccc3C(=O)OC)cccn2c1N(C)C(=O)CC(C)C`?
HCMV inh: inactive
